According to the supplement of paper PMC11732987, “Enantioselective OTUD7B fragment discovery through chemoproteomics screening and high-throughput optimisation” (Communications Chemistry, 2025):

Assays:
Assay in all cases: log2 ratio of Biotin-Ahx-Ub-VS probe labelling (fragment/DMSO); higher = less target engagement (more negative = stronger competition), active = hit call of the paper (q ≤ 0.05, log2 ratio ≤ -1)
Conditions in all cases: compound concentration: 200 uM; treatment time: 3 h
USP19 = molecular target: T1, USP19 (UniProt O94966)
T1 sequence (whole entry): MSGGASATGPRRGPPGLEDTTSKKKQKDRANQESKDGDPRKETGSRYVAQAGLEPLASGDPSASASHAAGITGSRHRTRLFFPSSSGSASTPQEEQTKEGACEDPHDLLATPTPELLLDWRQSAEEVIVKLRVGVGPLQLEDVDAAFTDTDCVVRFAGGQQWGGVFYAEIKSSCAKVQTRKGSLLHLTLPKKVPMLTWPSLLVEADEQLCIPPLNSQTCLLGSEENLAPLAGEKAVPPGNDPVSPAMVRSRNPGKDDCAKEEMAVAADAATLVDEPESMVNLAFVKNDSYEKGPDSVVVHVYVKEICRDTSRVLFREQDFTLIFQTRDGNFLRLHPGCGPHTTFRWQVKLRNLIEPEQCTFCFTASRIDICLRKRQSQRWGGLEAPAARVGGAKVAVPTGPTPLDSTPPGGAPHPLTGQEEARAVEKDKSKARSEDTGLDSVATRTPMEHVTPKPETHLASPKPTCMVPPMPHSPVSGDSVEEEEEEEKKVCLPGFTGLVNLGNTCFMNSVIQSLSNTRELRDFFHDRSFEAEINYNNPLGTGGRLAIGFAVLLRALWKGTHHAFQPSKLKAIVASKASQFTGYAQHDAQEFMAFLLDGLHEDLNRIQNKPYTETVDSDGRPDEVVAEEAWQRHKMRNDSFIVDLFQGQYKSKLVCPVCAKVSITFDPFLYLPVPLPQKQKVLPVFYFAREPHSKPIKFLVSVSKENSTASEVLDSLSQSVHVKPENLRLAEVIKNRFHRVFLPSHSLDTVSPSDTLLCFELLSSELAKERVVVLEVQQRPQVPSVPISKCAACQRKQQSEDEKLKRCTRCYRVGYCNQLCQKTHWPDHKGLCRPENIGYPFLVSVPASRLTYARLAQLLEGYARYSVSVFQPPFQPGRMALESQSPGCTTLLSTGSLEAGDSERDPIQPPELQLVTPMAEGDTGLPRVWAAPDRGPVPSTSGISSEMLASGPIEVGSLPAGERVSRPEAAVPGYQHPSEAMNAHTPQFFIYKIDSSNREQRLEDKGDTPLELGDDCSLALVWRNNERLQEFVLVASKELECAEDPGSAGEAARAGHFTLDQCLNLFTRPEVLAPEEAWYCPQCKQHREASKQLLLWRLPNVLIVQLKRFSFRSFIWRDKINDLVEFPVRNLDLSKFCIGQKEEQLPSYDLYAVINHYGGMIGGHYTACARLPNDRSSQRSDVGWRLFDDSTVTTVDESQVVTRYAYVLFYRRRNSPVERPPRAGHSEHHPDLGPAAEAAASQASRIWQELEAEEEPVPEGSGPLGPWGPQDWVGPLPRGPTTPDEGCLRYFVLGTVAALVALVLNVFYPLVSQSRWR
In short: (§1)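 HEK293T lysate, 495 µg per sample in Tris/CHAPS/IGEPAL buffer with protease inhibitors, was treated in triplicate with fragment at 200 µM or vehicle for 3 h and then with Biotin-Ahx-Ub-VS at 0.5 µM final for 1 h. Labelled DUBs were NeutrAvidin-enriched, digested with LysC and trypsin, and run by diaPASEF LC-MS/MS. Spectronaut label-free quantities were global-median-normalised, and values are average log2 fragment/vehicle ratios by unpaired t-test on proteins with ≥2 unique peptides.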

USP24 = USP24 (UniProt Q9UPU5)
In short: as §1

USP25 = molecular target: T2, USP25 (UniProt Q9UHP3)
T2 sequence (whole entry): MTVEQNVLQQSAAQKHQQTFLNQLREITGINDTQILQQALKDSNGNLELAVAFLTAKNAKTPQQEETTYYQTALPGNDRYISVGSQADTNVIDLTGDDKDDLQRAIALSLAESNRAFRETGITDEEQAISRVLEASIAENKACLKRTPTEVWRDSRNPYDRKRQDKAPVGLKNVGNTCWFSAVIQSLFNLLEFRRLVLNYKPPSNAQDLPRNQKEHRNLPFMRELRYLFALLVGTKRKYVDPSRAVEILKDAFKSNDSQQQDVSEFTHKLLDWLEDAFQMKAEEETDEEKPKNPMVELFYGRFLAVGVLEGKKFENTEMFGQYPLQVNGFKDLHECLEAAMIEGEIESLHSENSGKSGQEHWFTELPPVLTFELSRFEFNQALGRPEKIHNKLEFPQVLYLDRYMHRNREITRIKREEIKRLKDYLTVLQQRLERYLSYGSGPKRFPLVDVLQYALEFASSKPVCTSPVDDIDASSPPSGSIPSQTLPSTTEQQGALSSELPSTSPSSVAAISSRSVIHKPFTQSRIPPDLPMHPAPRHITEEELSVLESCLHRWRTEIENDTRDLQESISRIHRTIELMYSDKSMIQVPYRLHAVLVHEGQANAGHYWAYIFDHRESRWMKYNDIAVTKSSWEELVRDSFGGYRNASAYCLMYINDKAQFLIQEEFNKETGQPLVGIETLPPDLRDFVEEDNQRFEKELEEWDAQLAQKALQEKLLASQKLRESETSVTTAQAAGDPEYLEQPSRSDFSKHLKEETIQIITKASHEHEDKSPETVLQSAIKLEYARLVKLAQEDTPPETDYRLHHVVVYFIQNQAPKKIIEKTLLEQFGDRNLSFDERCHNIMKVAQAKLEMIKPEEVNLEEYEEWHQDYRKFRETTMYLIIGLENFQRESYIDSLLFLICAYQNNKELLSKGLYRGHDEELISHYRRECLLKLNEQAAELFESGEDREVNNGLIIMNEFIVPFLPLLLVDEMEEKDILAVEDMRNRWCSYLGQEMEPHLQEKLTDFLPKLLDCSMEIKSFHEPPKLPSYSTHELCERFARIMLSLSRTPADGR
In short: as §1

USP28 = molecular target: T3, USP28 (UniProt Q96RU2)
T3 sequence (whole entry): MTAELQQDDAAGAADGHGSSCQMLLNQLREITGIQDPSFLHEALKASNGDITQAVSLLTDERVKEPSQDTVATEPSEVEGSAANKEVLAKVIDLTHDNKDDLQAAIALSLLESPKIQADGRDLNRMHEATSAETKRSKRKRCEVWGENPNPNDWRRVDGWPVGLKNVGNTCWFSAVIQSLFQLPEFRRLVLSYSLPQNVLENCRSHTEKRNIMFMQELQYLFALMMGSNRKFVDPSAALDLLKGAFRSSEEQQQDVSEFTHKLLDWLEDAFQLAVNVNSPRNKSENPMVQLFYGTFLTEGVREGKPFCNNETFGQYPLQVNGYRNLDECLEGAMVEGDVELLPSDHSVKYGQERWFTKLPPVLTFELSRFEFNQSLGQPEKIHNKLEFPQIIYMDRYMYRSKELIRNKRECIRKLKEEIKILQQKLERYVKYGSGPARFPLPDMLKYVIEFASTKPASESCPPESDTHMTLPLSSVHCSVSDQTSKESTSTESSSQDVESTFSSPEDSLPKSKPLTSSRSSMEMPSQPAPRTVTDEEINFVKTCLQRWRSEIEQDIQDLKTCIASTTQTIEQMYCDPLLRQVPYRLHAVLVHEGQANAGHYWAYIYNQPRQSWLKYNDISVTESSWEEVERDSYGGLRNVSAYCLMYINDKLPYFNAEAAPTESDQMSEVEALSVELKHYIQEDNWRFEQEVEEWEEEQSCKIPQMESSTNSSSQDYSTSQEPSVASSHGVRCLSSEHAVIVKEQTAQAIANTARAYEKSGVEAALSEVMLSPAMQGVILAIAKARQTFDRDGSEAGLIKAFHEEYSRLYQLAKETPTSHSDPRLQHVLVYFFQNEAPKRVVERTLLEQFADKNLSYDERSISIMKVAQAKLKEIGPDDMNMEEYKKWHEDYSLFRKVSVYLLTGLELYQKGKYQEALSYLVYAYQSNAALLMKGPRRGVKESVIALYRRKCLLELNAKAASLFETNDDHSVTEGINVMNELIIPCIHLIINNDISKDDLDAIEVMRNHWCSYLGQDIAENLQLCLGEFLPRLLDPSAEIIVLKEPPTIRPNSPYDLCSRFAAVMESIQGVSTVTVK
In short: as §1

Measured: log2 ratio of Biotin-Ahx-Ub-VS probe labelling

Chain of USP24 (Q9UPU5 whole entry): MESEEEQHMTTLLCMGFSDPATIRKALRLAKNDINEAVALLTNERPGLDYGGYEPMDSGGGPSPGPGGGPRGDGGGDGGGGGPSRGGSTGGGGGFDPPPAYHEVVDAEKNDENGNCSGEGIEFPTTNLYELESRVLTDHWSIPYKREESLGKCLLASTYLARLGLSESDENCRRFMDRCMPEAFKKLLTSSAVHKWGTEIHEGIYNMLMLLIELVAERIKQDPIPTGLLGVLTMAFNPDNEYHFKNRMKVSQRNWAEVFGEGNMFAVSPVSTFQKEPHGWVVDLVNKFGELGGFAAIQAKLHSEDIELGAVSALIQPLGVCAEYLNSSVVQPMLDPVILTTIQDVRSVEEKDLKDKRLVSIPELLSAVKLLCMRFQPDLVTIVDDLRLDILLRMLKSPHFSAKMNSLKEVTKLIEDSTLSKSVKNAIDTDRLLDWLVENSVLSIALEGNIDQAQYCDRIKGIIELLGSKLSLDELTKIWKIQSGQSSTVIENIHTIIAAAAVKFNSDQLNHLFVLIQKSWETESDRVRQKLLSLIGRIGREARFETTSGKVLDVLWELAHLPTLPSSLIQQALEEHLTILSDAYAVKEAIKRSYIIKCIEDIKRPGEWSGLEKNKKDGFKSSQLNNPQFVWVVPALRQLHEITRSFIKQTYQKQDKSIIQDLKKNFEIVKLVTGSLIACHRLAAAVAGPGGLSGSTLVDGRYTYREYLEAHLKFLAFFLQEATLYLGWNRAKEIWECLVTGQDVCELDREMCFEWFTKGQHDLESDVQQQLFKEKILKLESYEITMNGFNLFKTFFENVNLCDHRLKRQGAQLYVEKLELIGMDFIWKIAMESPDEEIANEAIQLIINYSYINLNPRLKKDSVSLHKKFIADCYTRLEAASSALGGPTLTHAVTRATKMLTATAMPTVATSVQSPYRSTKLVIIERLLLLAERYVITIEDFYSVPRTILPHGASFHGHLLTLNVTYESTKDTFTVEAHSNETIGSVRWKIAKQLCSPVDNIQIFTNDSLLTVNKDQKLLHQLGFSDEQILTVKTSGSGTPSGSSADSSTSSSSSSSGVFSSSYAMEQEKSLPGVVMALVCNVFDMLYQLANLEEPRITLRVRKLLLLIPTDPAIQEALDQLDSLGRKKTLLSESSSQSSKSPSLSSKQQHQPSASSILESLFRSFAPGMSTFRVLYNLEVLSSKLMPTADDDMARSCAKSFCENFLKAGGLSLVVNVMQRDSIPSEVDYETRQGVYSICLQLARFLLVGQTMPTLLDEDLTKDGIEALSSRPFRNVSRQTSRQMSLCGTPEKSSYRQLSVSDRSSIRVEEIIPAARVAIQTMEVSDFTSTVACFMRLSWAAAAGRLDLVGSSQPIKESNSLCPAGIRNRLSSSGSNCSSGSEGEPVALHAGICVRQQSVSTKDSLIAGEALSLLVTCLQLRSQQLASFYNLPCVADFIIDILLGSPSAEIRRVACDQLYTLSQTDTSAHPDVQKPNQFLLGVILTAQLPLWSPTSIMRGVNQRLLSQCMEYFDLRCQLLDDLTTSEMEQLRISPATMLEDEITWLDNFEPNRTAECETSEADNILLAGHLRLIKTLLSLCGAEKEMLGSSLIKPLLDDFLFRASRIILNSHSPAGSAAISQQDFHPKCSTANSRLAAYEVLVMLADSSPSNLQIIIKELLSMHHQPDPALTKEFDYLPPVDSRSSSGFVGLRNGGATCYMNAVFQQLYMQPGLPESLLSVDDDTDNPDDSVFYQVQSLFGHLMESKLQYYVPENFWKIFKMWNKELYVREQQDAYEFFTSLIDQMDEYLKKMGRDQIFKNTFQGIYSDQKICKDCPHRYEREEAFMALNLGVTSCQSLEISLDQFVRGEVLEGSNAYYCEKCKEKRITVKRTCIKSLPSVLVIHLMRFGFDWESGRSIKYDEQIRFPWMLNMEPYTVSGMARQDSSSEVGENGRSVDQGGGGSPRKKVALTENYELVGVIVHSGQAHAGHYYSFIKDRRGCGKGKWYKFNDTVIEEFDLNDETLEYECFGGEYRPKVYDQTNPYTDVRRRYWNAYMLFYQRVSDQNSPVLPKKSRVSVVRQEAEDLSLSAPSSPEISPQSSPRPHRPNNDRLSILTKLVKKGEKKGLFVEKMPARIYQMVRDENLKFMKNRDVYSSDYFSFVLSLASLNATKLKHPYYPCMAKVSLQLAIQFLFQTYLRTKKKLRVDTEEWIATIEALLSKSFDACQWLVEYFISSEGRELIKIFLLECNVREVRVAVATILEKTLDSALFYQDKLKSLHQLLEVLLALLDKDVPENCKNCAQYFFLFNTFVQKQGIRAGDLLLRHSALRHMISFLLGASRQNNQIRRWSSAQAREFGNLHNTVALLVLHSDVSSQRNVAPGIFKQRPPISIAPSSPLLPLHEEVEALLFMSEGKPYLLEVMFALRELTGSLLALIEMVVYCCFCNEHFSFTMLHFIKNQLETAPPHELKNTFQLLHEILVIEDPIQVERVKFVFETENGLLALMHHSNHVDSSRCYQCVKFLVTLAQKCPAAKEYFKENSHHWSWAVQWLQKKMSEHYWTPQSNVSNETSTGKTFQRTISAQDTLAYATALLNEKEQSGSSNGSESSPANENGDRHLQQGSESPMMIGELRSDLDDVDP

O=C(CCl)N1CCCCC12CCOCC2
inactive: USP19 -0.481 | USP24 -0.606 | USP25 -0.341 | USP28 -0.65
